Bioassay records (PubChem BioAssay)
Rows were chosen to be rich in hits. Some 3.3% of all compounds tested hit in one or more screens of this group.
rCAG binder – binds r(CAG) RNA repeats. r(CAG) RNA repeat, TO-PRO-1 dye displacement fluorescence. actives 1.3% (n = 370,000). inhibition, % at 3 µM;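 active = inhibition above the plate cutoff, the mean of all test compounds on that plate plus 3 SD, cut at about 35% in these data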;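 also: 0% = DMSO alone and 100% = 100 µM mitoxantrone as full dye displacement; higher means more dye released from RNA so lower well fluorescence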
TLR4 MyD88 comp – blocks binding of human TLR4 to MyD88 | inhibition, % at 8.4 µM | HeLa CL3-4 TLR4/MyD88 BLA complementation, FRET ratio | actives 0.18% (n = 200,000); in the data active = inhibition above about 25%;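 also: 0% = vehicle and 100% = reference inhibitor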
PRMT1 FP inh – blocks human protein arginine methyltransferase 1 | recombinant PRMT1, activity-based probe fluorescence polarization | inhibition, % at 2.79 µM | actives 1.3% (n = 370,000);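 active = inhibition above about 21% made by adding two undisclosed values, limit read from the data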
NOD2 RIPK2 PPI – blocks binding of human NOD2 to RIPK2. CHO BLA complementation NOD2-RIPK2, CCF4 ratio. actives 0.38% (n = 360,000). AID 624267. inhibition, % at 4.98 µM. O43353; in the data active = inhibition above about 21%;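 also: 0% = vehicle only and 100% = reference blocker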
Target sequence (O43353 whole entry, looked up): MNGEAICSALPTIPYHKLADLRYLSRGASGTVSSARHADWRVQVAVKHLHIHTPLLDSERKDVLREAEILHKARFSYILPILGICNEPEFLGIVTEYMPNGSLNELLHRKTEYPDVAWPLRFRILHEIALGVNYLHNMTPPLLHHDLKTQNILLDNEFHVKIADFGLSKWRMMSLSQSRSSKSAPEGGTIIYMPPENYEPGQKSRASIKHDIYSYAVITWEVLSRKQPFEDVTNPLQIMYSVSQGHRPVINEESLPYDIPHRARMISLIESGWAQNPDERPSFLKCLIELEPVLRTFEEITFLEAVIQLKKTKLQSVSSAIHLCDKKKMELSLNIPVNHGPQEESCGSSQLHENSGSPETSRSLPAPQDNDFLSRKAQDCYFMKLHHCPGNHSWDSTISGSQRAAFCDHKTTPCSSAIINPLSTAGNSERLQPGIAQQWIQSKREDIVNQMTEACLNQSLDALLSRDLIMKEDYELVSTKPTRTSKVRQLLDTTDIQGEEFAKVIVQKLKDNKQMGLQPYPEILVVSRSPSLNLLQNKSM
TLR9-MyD88 block – TLR9-MyD88 interaction inhibition; Q9NR96+Q99836; CHO BLA complementation TLR9-MyD88, CCF4 FRET ratio; inhibition, % at 4.98 µM; actives 0.21% (n = 340,000); AID 504734;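 active = inhibition above the mean over all tested compounds plus 3 SD, cut at about 21% in these data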;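 also: 0% = DMSO only wells and 100% = clavulanate BLA inhibitor control wells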
ABHD5 PLIN5 PPI – ABHD5-PLIN5 protein interaction inhibition; Q00G26+Q8WTS1; Split G. princeps luciferase complementation, luminescence, 4 h; inhibition, % at 4 µM; actives 0.78% (n = 360,000); AID 602281;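 active = inhibition above the mean inhibition across every tested compound plus 3 SD, cut at about 22% in these data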;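 also: 0% = DMSO only wells and the 100% control is not disclosed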
rCAG binder conf – r(CAG) RNA repeat binding, confirmation; shares compounds with rCAG binder; actives 70% (n = 4,300); AID 652065; TO-PRO-1 dye displacement fluorescence; inhibition, % at 3 µM;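 active = inhibition above a per-plate cutoff, the mean inhibition of sample wells plus 3 SD, cut at about 35% in these data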;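 also: loss of TO-PRO-1 fluorescence as compound displaces dye from 1x1 AA loop RNA; 0% = DMSO only wells and 100% = 100 µM mitoxantrone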
dCAG dye counter – counter-screen for rCAG RNA binders: DNA CAG dye complex inhibitors. AID 652068. inhibition, % at 3 µM. shares compounds with rCAG binder. d(CAG) DNA oligo TO-PRO-1 dye displacement, fluorescence. actives 94% (n = 4,300);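 active = inhibition above its plate's cutoff, the mean test-well inhibition plus 3 SD, cut at about 4.8% in these data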;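 also: 0% = DNA dye mix with DMSO and 100% = 100 µM mitoxantrone; hits displace the dye from DNA and so lower well fluorescence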
* hit, by the source's call; · = no result given.

SMILES	rCAG binder	TLR4 MyD88 comp	PRMT1 FP inh	NOD2 RIPK2 PPI	TLR9-MyD88 block	ABHD5 PLIN5 PPI	rCAG binder conf	dCAG dye counter
Nc1ccccc1C#CCCCCO	0.4	-2.3	2.9	-2.5	2.6	2.1	·	·
COc1cccc2sc(Nc3nc(-c4ccncc4)cs3)nc12	38.3*	-19.8	-6.8	-7.5	-3.1	2.2	20.9	13.8*
CC1=N/C(=C/c2cccnc2)C(=O)O1	0.9	-3.4	-2.8	-8.6	-0.7	-0.5	·	·
CCOc1nc2ccccc2nc1C	0.6	-4.1	-2.4	7.6	-0.2	-2.4	·	·
COC(=O)C1CN(Cc2ccccc2)C(=O)C1=O (centres undefined)	4.5	·	1.1	2.9	-11.2	-0.4	·	·
CC(/C=C1\SC(=S)N(NC(=O)c2ccccc2C)C1=O)=C\c1ccccc1	16.7	2.0	-2.3	4.5	0.7	-1.1	·	·
CCOc1ccc(-c2cc(NC(=O)c3c(F)cccc3F)c(C(=O)O)s2)cc1	82.6*	·	-0.4	-6.7	-6.1	9.8	85.2*	43.7*
COc1ccc(CCNC(=O)C2(C)CCC(=O)N2Cc2ccc(C)cc2)cc1OC (centres undefined)	-3.3	·	2.6	-4.8	-1.5	-1.4	·	·
C=CCNc1nc(NCCOc2ccccc2Cl)c2sc(-c3ccccc3)cc2n1	11.4	·	4.7	-3.9	·	-4.4	·	·
O=C(CSCc1ccc(Cl)cc1)Nc1ccc(S(=O)(=O)N2CCOCC2)cc1	6.1	16.3	-3.7	2.9	-4.4	2.0	·	·
CC(/C=C1\SC(=S)N(NC(=O)c2ccncc2)C1=O)=C\c1ccccc1	42.4*	·	-1.0	-6.2	-7.4	2.6	30.8	9.3*
COc1ccc(-c2ccc(NS(=O)(=O)c3cc([N+](=O)[O-])c(C)c([N+](=O)[O-])c3)cc2)nn1	55.5*	·	-2.4	1.3	-0.3	7.4	42.5*	15.1*
COC(=O)CN(C#N)c1nc(NC(C)C)nc(OC)n1	-0.7	-5.3	-1.3	-5.7	6.9	7.5	·	·
Cc1cc(NS(=O)(=O)c2ccc(NC(=O)CCCOc3ccccc3C)cc2)no1	37.8*	·	-5.3	-3.9	5.1	-2.4	33.7	8.8*
O=C(Nc1cc(Cl)ccc1C(=O)O)c1ccc(CN2C(=O)c3ccccc3C2=O)cc1	59.3*	·	3.5	3.8	1.2	-0.7	84.7*	72.0*
Cc1cc(-n2c(C)cc(C(=O)CCl)c2C)no1	-3.4	21.4	3.0	-2.6	-8.1	2.2	·	·
CC(=O)Nc1ccc(NC(=O)CSCCc2ccccn2)cc1	-0.5	7.5	-0.6	4.3	0.3	-2.4	·	·
CN1c2ccccc2C(O)=C(C(=S)Nc2ccc(F)c(Cl)c2)S1(=O)=O	81.5*	-6.0	-0.7	-4.2	1.4	-19.3	71.8*	32.2*
CC1(C(=O)NS(=O)(=O)c2cccc(Cl)c2)CCN1C(=O)CCc1ccc(Cl)cc1Cl (centres undefined)	53.6*	·	2.5	-8.0	·	7.9	51.5*	16.0*
O=C(O)c1cccc(NC(=O)c2cccc(S(=O)(=O)N3CCc4ccccc43)c2)c1	-7.2	·	4.4	-0.9	0.4	8.9	·	·
CCn1c(COc2cccc(C)c2)nnc1SCC(=O)CC(=O)Nc1ccccc1OC	36.9*	5.3	-1.6	-9.5	-5.8	-6.0	10.6	4.6*
CCOC(=O)N1CCN(C(=O)CNC(=O)c2nn(-c3ccc(OC)c(Cl)c3)c(=O)c3ccccc23)CC1	39.1*	·	3.5	1.9	-4.8	1.5	4.0	3.8
Cc1ccc(Sc2c(C)[nH]n(C(C)(C)C)c2=O)cc1	-1.7	-5.0	1.3	-7.6	8.4	-6.5	·	·
O=C(NCc1cccnc1)C1C2C=CC(C2)C1C(=O)Nc1cccc(C(F)(F)F)c1 (centres undefined)	-1.4	·	-2.9	-6.0	6.8	0.2	·	·
Cc1ccc(CNC(=O)C(C)OC(=O)c2ccco2)cc1 (centres undefined)	56.5*	1.9	1.2	-1.6	8.4	4.9	1.7	-1.2
CC1CC(C)CN(C(=O)C2CCN(c3cncnc3)CC2)C1 (centres undefined)	0.3	·	0.0	·	·	·	·	·
